Assay results reported in PubChem BioAssay (NCATS).
Records with an inconclusive call do not appear. Activity calls are given as the source filed them. Calls follow the shape of the dose curve; as a rule, active = well fitted curve in the direction sought with a large enough effect; inconclusive = small, poorly fitted or top-dose-only effect, or another doubt; inactive = no such curve, though single readings can be large; an effect the other way counts as inactive or inconclusive.

Columns and labels:
[1] = target: Protein phosphatase 1D (Homo sapiens) (UniProt O15297); test: RapidFire Mass Spectrometry qHTS Assay for Modulators of WT P53-Induced Phosphatase 1 (WIP1) (AID 1347424);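 also: amount of dephosphorylated VEPPL-S-QETFS peptide product formed by WIP1; series mostly up to about 63 µM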
Method in brief: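 Mass-spectrometric measurement of dephosphorylated peptide after a 5 min room-temperature reaction of 10 nM WIP1 with 2 uM phosphopeptide, following 1 h compound preincubation in 30 mM MgCl2 buffer.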

[2] = target: Protein phosphatase 1D (Homo sapiens) (UniProt O15297); test: Rhodamine-PBP qHTS Assay for Modulators of WT P53-Induced Phosphatase 1 (WIP1) (AID 1347425)
Method in brief: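 Steps: enzyme with Rh-PBP sensor and compounds, room-temperature incubation of 1 hr, baseline read, addition of VEPPL-pS-QETFS (10 uM final), kinetic fluorescence reads at 525/598 nm. Activity equals final minus baseline signal.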

[3] = Primary qHTS for inhibitors of La Crosse Virus (LACV) - induced cell death in SH-SY5Y cells (AID 1508616);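 also: top concentration of the series differs between compounds; higher means more rescue of cells from virus-induced death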
Method in brief: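 SH-SY5Y, 6000 cells/well; cpd via pin tool in DMSO; LACV 0.01 MOI; 6 d 37C 5% CO2; ATPLite, 5 min RT; luminescence normalized to ±virus DMSO controls.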

[4] = target: Calcium and integrin-binding protein 1 (Homo sapiens) (UniProt Q99828); test: Primary qHTS for Identification of Calcium Integrin Binding Protein 1 (CIB1) Competitor (AID 1508620);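 also: GST tagged CIB1 binding a fluorescein labelled alphaIIb integrin peptide tracer; top concentration of the series differs between compounds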
Method in brief: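 Fluorescence polarization competition: CIB1-GST (1 uM final) preincubated with compound 15 min at room temperature, then FITC-labeled alphaIIb peptide (100 nM final) added for another 15 min. Polarization read at Ex 480/Em 540.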

Measured: Potency

Chain of Protein phosphatase 1D (Homo sapiens) (O15297 whole entry, looked up): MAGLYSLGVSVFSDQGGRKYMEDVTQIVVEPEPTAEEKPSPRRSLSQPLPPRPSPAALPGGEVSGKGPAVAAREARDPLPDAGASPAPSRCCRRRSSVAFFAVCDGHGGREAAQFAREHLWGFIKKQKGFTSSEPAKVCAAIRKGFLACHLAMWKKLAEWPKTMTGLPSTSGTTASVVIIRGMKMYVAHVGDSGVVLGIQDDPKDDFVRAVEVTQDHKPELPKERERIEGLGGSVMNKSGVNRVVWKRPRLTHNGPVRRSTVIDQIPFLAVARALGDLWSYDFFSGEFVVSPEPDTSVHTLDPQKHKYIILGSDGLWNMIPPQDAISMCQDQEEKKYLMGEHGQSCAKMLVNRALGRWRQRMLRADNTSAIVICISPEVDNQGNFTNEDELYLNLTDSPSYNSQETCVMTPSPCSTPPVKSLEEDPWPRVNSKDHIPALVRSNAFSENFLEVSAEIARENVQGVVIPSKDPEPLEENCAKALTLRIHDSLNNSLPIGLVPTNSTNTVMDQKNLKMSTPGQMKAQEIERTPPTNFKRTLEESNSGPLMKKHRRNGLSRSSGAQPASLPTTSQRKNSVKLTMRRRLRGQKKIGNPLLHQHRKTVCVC
Chain of Calcium and integrin-binding protein 1 (Homo sapiens) (Q99828 whole entry, looked up): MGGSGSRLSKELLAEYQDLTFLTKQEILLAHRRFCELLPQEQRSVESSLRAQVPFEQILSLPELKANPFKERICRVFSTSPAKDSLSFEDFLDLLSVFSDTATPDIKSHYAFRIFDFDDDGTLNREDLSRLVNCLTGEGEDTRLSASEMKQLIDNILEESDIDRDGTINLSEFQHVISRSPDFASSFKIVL

CCCC(=O)OCOC(=O)C1=C(C)NC(C)=C(C(=O)OC)C1c1cccc(Cl)c1Cl (stereo not given)
inactive: all assays above

CC(=O)OC/C=C(C)/C=C/C=C(C)/C=C/C1=C(C)CCCC1(C)C
inactive: all assays above

CC(C)(C)CC(=O)OCC(=O)[C@@]1(O)CC[C@H]2[C@@H]3CCC4=CC(=O)C=C[C@]4(C)[C@H]3[C@@H](O)C[C@@]21C
inactive: all assays above

Cc1oc(-c2ccccc2)nc1CCC(=O)c1ccc(CC2SC(=O)NC2=O)cc1 (stereo not given)
inactive: [4]

COc1ccc2nc(SCc3ncc(C)c(OC)c3C)[nH]c2c1
inactive: all assays above

CCOC(=O)C1=C(C)NC(C)=C(C(=O)OCC)C1c1ccccc1/C=C/C(=O)OC(C)(C)C
inactive: [1] | [2] | [4]

Cc1ccc(CCn2c3c(c4cc(Cl)ccc42)CN(C)CC3)cn1
inactive: all assays above

COC(=O)C1=C(C)NC(C)=C(C(=O)OCCc2ccc(N3CCN(C(c4ccccc4)c4ccccc4)CC3)cc2)C1c1cccc([N+](=O)[O-])c1 (stereo not given)
inactive: [1] | [2] | [4]

CN1CCCN(C(c2ccccc2)c2ccc(Cl)cc2)CC1 (stereo not given)
inactive: [1] | [2] | [4]

COCCc1ccccn1
inactive: all assays above

CC(NN)c1ccccc1 (stereo not given)
inactive: [2] | [4]

CCCCCCCCCCCCCCCCCCNC(=O)OC1CCN(C(=O)OC[C@H](COC(=O)N(Cc2cccc[n+]2CC)C(=O)c2ccccc2OC)OC)CC1
inactive: all assays above

N#CC1(c2ccc(F)cc2)CCC(=O)CC1
inactive: [1] | [2] | [4]

CC(C)(C)C(O)/C=C/c1ccc2c(c1)OCO2 (stereo not given)
inactive: [2] | [3]
